# According to PubChem BioAssay (NCATS):
# Records with an inconclusive call do not appear. Calls of active or inactive are those of the source. The call rests on the fitted dose curve; in most records, active means well fitted inhibition curve with a large enough effect; inconclusive means small, poorly fitted or top-dose-only effect; inactive means flat fitted curve, though single readings scatter.
# Test: BET inhibitor-based combinations targeting novel dependencies in MECOM-rearranged (r) AML: AML-191 cell line (AID 2202236; further: nearly all actives have a fitted effect of over 35% in size;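 on viability (% of control): plate controls were vehicle wells for no effect and wells without cells for full effect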)
# Conditions: AML-191 viability, CellTiter-Glo luminescence, 48 h; series mostly up to 46 µM
# Excerpt: Ecotropic viral insertion site 1 (EVI1) is located on chromosome 3q26.2 as part of the MECOM (MDS and EVI1 complex) locus. Under normal hematopoiesis, EVI1 is a regulator of hematopoietic stem cell maintenance and self-renewal and EVI1 levels decrease as the cells differentiate. In approximately 5-10% of de novo acute myeloid leukemia (AML) EVI1 is aberrantly expressed, including Chromosomal inv(3)(q21;q26.2) or t(3;3)(q21;q26.2) alterations (MECOM-r) that account for about 50% of AML with EVI1 overexpression 31. AMLs with high levels of EVI1 have a poor prognosis and an overall survival time averaging between 10-14 months. EVI1 overexpression confers resistance in leukemia cells, highlighting the need to develop new targeted therapies for EVI1 overexpressing AMLs.
# Here, we performed an unbiased chemical drug screening by evaluating the single agent activity of a collection of 2,480 oncology-focused, approved and investigational drugs (NCATS Mechanism Interrogation Plates, MIPE v5.0) against a panel of seven AML cell lines. These included four MECOM-r cell-lines (AML-191, AML-194, UCSD-AML1 and HNT-34) and three non-MECOM-r AMLs (MV4-11, OCI-AML3 and SET-2). Exploiting the mechanistic redundancy built in the library, we identified target-level sensitivities in MECOM-r AML cells and relative activity as compared to other AML subtypes.
# A collection of 2480 mechanistically annotated dugs (MIPE v5.0) was used to screen four 3q26.2 rearranged AML cell lines and three non-3q26.2 rearranged AML cell lines. This library purposely exploits redundancy by including multiple inhibitors of key onco-targets, while simultaneously encompassing mechanistic diversity, targeting more than 800 distinct mechanisms of action. Briefly, cells were seeded in 5 uL of growth media using a Multidrop Combi dispenser into 1536 well white polystyrene tissue culture treated plates (Corning) at a density of 500cells/well. For each cell-line, for each of the 2480 drugs in MIPE v5.0 library, an 11-point dose curve was generated via a 1536 pin-tool. Plates were incubated for 48 hr at standard incubator conditions, covered by a stainless steel gasketed lid to prevent evaporation. Cell viability was determined by luminescence based, Cell Titer Glo assay (Promega). In detail, 3 uL of Cell Titer Glo were added to each well and plates were incubated at room temperature for 15 min with a stainless-steel lid in place. Luminescence readings were taken using a Viewlux (PerkinElmer) with a 2 s exposure time per plate. Compound dose-response curves were normalized to DMSO and empty well controls on each plate. Quantitative drug activity data from dose-response curves was determined utilizing area Under the Curve (AUC) and Z-transformed AUC (Z-AUC, a mean-centering transformation applied to each individual cell-line screened).
# Potency means the concentration at half of the fitted maximal effect.
SMILES,Potency,viability (% of control)
Cc1sc2c(c1C)C(c1ccc(Cl)cc1)=N[C@@H](CC(=O)Nc1ccc(OCCOCCOCCOCCNc3cccc4c3C(=O)N(C3CCC(=O)NC3=O)C4=O)cc1)c1nnc(C)n1-2 (stereo not given in full),0.0833 µM (active),–
Clc1ccccc1C(c1ccccc1)(c1ccccc1)n1ccnc1,23.5 µM (active),–
CC(C)(C)OC(=O)CN(Cc1ccc(Cl)cc1)Cc1ccc([N+](=O)[O-])s1,inactive,–
O=C(O)c1cn(-c2ccc(F)cc2)c2cc(N3CCNCC3)c(F)cc2c1=O,inactive,–
CN1C(=O)N[C@@H](Cc2c[nH]c3c(Cl)cccc23)C1=O,inactive,–
COc1cc(C(=O)N2CCC(N3CCN(C)CC3)CC2)ccc1Nc1ncc2c(n1)N(C)c1ccccc1C(=O)N2C,9.34 µM (active),–
CC1=C(/C=C/C(C)=C/C=C/C(C)=C\C(=O)O)C(C)(C)CCC1,5.25 µM (active),–
COc1cc(C(=O)NC2CCN(C)CC2)c(F)cc1Nc1ncc2c(n1)N(C1CCCC1)CC(F)(F)C(=O)N2C,0.118 µM (active),–
Nc1ncnc2c1c(-c1cnc3[nH]ccc3c1)nn2C1CCCC1,2.95 µM (active),–
COc1ccc(C=Cc2cc(OC)c(OC)c(OC)c2)cc1NC(=O)[C@H](N)CO,0.332 µM (active),–
COc1c2occc2cc2ccc(=O)oc12,inactive,–
NC(=O)c1ccccc1Nc1ccnc(Nc2cccc(O)c2)n1,5.25 µM (active),–
Cc1cc2c(s1)Nc1ccccc1N=C2N1CCN(C)CC1,inactive,–
Cn1ncnc1[C@H]1c2n[nH]c(=O)c3cc(F)cc(c23)N[C@@H]1c1ccc(F)cc1,1.86 µM (active),–
CC(=O)SCC(Cc1ccccc1)C(=O)NCC(=O)OCc1ccccc1 (stereo not given),inactive,–
COc1cc(C(C)C)c(Oc2cnc(NC(CO)CO)nc2N)cc1I,inactive,–
O=C(O)c1ccc2cc(-c3ccc(O)c(C45CC6CC(CC(C6)C4)C5)c3)ccc2c1,0.934 µM (active),–
CC(C)C(C)C=CC(C)C1CCC2C3=CC=C4CC(O)CCC4(C)C3CCC21C (stereo not given),inactive,–
Cn1c(CNc2ccc(C(=N)N)cc2)nc2cc(C(=O)N(CCC(=O)O)c3ccccn3)ccc21,–,101% [at 0.315 µM] (inactive)
Cc1nc(Nc2n[nH]c3c2CN(C(=O)N[C@H](CN(C)C)c2ccccc2)C3(C)C)c2sccc2n1,1.18 µM (active),–

SMILES,Potency,viability (% of control)
O=C(Nc1ncc(-c2cc(C(F)F)nn2-c2c(Cl)cccc2Cl)s1)C1CC1,0.934 µM (active),–
Cn1ncc(Cl)c1-c1cc(C(=O)N[C@H](CN)Cc2cccc(F)c2)sc1Cl,16.6 µM (active),–
Cc1ccccc1C(=O)Nc1ccc(C(=O)N2CCCC(O)c3cc(Cl)ccc32)c(C)c1 (stereo not given),inactive,–
CN1CCN(c2ccc(C(=O)Nc3n[nH]c4ccc(Cc5cc(F)cc(F)c5)cc34)c(NC3CCOCC3)c2)CC1,5.25 µM (active),–
Cc1c(C(=O)Nc2ccc(N3C[C@@H](C)O[C@@H](C)C3)nc2)cccc1-c1ccc(OC(F)(F)F)cc1,inactive,–
Nc1ccc(-c2ccc3ncc4ccc(=O)n(-c5cccc(C(F)(F)F)c5)c4c3c2)cn1,0.0525 µM (active),–
COc1cc(F)c(C(C)C)cc1-c1ccc(C(F)(F)F)cc1CN1C(=O)O[C@H](c2cc(C(F)(F)F)cc(C(F)(F)F)c2)[C@@H]1C,inactive,–
NC[C@H]1O[C@H](O[C@@H]2[C@@H](O)[C@@H](O[C@H]3O[C@H](CO)[C@@H](O)[C@H](N)[C@@H]3O)[C@H](N)C[C@@H]2N)[C@H](O)[C@@H](O)[C@H]1O,inactive,–
COc1ccc2c(c1)CC[C@@H](CN(C)CC(=O)O)[C@H]2c1ccccc1,inactive,–
C=C1C[C@@]2(O)O[C@@]3(C[C@H]2C(C)C)[C@@H](C)CC[C@@H]13,inactive,–
Nc1nc(F)nc2c1ncn2[C@@H]1O[C@H](CO)[C@@H](O)[C@@H]1O,2.95 µM (active),–
O=C(NCCO[N+](=O)[O-])c1cccnc1,inactive,–
Cc1c(Cn2c(C)nc3c(C(=O)O)cc(N4CCOCC4)cc32)cccc1C(F)(F)F,4.68 µM (active),–
CCN(CC)CCCCNc1ncc2cc(-c3cc(OC)cc(OC)c3)c(NC(=O)NC(C)(C)C)nc2n1,18.6 µM (active),–
COc1cc2c(cc1OC)CN(CCc1ccc(NC(=O)c3cccc4c(=O)c5cccc(OC)c5[nH]c34)cc1)CC2,inactive,–
Cc1ccccc1C(C(=O)NC1CCCCC1)N(C(=O)Cn1ccnc1C)c1cccc(F)c1 (stereo not given),inactive,–
CC(=O)Nc1ccc([C@H](C)C(=O)Nc2ncc(C(C)C)s2)cc1,1.86 µM (active),–
CC1(C)[C@@H](O)CC[C@]2(C)[C@H]3C(=O)C=C4[C@@H]5C[C@@](C)(C(=O)O)CC[C@]5(C)CC[C@@]4(C)[C@]3(C)CC[C@@H]12,inactive,–
Cc1nc(C(=O)NCC(=O)O)c(O)c2ccc(Oc3ccccc3)cc12,inactive,–
CC1(C)CCC2=C(O1)c1ccccc1C(=O)C2=O,7.42 µM (active),–
